Experimental data from PubChem BioAssay AID1159580 (chemical genetic matrix, 2015).
Where “and” joins values, the source holds several entries; their conditions need not be identical. Identical values can stand only once. Among all 5,500 compounds or so, about 2,000 (36%) were called active. Inconclusive results (about 18%) are left out. No stated cut-off is given here; in the data, active means normalized growth mostly below about 0.91 (no sharp cut-off); inconclusive means no clear call, values can overlap the other calls; inactive means mostly above about 0.92. This is one part of the list.

Test: chemical genetic growth profiling, strain panel (AID 1159580);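 further: tested at 20 µM; growth read once vehicle control cultures reached saturation at 30 °C; 1 = growth at the plate median or of vehicle wells; lower values mean less growth of the strain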
Details: S. cerevisiae deletion strains, growth OD

Measured: normalized growth

NNc1nncc2ccccc12
inactive: locus YAL013W, strain DEP1, active compounds read low 1.01 | locus YAL021C, strain ccr4, active compounds read low 0.991 | locus YAL026C, strain drs2, active compounds read low 0.973 | locus YAL030W, strain snc1, active compounds read low 1 | locus YAL040C, strain CLN3, active compounds read low 0.995 | locus YBL061C, strain skt5, active compounds read low 0.993 | locus YBR009C, strain hhf1, active compounds read low 0.983 | locus YBR021W, strain FUR4, active compounds read low 0.973 | locus YBR023C, strain chs3, active compounds read low 0.986 | locus YBR171W, strain sec66, active compounds read low 0.997 | locus YBR229C, strain ROT2, active compounds read low 1.01 | locus YBR231C, strain swc5, active compounds read low 0.981 | locus YBR279W, strain paf1, active compounds read low 0.996 | locus YCL011C, strain gbp2, active compounds read low 0.973 | locus YCL016C, strain dcc1, active compounds read low 0.969 | locus YCL029C, strain bik1, active compounds read low 1 | locus YCL061C, strain MRC1 (second series), active compounds read low 1 | locus YCL061C, strain MRC1, active compounds read low 0.988 | locus YCL069W, strain vba3, active compounds read low 1 | locus YCR088W, strain abp1, active compounds read low 0.999 | locus YDL005C, strain med2, active compounds read low 0.992 | locus YDL035C, strain GPR1, active compounds read low 1.02 | locus YDL040C, strain nat1, active compounds read low 1.01 | locus YDL074C, strain BRE1, active compounds read low 0.997 | locus YDL101C, strain DUN1, active compounds read low 1 | locus YDL134C, strain PPH21, active compounds read low 1.01 | locus YDL185W, strain tfp1, active compounds read low 0.999 | locus YDL192W, strain arf1, active compounds read low 0.999 | locus YDR001C, strain nth1, active compounds read low 0.997 | locus YDR069C, strain doa4, active compounds read low 1.02 | locus YDR101C, strain arx1, active compounds read low 1.01 | locus YDR137W, strain rgp1, active compounds read low 1.02 | locus YDR150W, strain NUM1, active compounds read low 1 | locus YDR159W, strain sac3, active compounds read low 1.03 | locus YDR162C, strain NBP2, active compounds read low 1.01 | locus YDR195W, strain ref2 1.06 | locus YDR297W, strain sur2, active compounds read low 1.02 | locus YDR318W, strain mcm21, active compounds read low 0.984 | locus YDR334W, strain swr1, active compounds read low 0.986 | locus YDR335W, strain msn5, active compounds read low 1.02 | locus YDR363W, strain ESC2, active compounds read low 0.997 | locus YDR388W, active compounds read low 0.993 | locus YDR392W, strain spt3, active compounds read low 0.878 | locus YDR502C, strain sam2, active compounds read low 0.986 | locus YEL003W, strain gim4, active compounds read low 0.989 | locus YEL037C, strain rad23, active compounds read low 1 | locus YEL061C, strain CIN8 (second series), active compounds read low 1 | locus YEL061C, strain CIN8, active compounds read low 1 | locus YER002W, strain NOP16, active compounds read low 0.995 | locus YER015W, strain faa2, active compounds read low 0.978 | locus YER016W, strain bim1, active compounds read low 1 | locus YER110C, active compounds read low 0.993 | locus YER111C, strain swi4, active compounds read low 0.986 | locus YER155C, strain BEM2 (second series), active compounds read low 0.947 | locus YER155C, strain BEM2, active compounds read low 1.02 | locus YER167W, strain BCK2, active compounds read low 1.01 | locus YFR010W, strain ubp6, active compounds read low 0.985 | locus YGL078C, strain dbp3, active compounds read low 0.999 | locus YGL086W, strain mad1, active compounds read low 0.996 | locus YGL167C, strain pmr1, active compounds read low 0.995 | locus YGL173C, strain kem1, active compounds read low 0.99 | locus YGL227W, strain vid30, active compounds read low 0.999 | locus YGL240W, strain doc1, active compounds read low 1 | locus YGL248W, strain PDE1, active compounds read low 0.99 | locus YGL253W, strain hxk2, active compounds read low 1.01 | locus YGR135W, strain pre9, active compounds read low 0.96 | locus YGR252W, strain gcn5, active compounds read low 0.941 | locus YHR013C, strain ard1, active compounds read low 0.986 | locus YHR027C, strain rpn1, active compounds read low 1 | locus YHR030C, strain SLT2, active compounds read low 1 and 1.02 | locus YHR079C, strain IRE1 (second series), active compounds read low 0.993 | locus YHR079C, strain IRE1, active compounds read low 1.01 | locus YHR094C, strain hxt1, active compounds read low 0.997 | locus YHR129C, strain ARP1, active compounds read low 0.997 | locus YHR142W, strain chs7, active compounds read low 0.997 | locus YHR200W, strain rpn10, active compounds read low 0.997 | locus YIL066C, strain RNR3, active compounds read low 1 | locus YIL073C, strain SPO22, active compounds read low 0.992 | locus YIL125W, strain kgd1, active compounds read low 1.01 | locus YIR030C, strain dcg1, active compounds read low 0.996 | locus YJL092W, strain hpr5, active compounds read low 0.988 | locus YJL095W, strain BCK1 (second series), active compounds read low 0.999 | locus YJL095W, strain BCK1, active compounds read low 0.971 and 0.995 | locus YJL115W, strain asf1, active compounds read low 0.996 | locus YJL129C, strain trk1, active compounds read low 0.994 | locus YJL134W, strain LCB3, active compounds read low 1 | locus YJL154C, strain vps35, active compounds read low 0.998 | locus YJL164C, strain tpk1, active compounds read low 0.993 | locus YJL166W, strain qcr8, active compounds read low 1 | locus YJL168C, strain set2, active compounds read low 0.989 | locus YJL187C, strain SWE1 (second series), active compounds read low 1 | locus YJL187C, strain SWE1, active compounds read low 1.01 | locus YJR043C, strain POL32, active compounds read low 1
